{
  "source": "PubChem BioAssay AID1347142",
  "about": "(National Center for Advancing Translational Sciences (NCATS), 2019)",
  "note": "Results filed as inconclusive are left out. A number with no mark means an inactive call. The source made the active and inactive calls. Calls follow the shape of the dose curve; as a rule, active = well fitted inhibition curve with a large enough effect; inconclusive = small, poorly fitted or top-dose-only effect; inactive = no such curve, though single readings can be large or run the other way. Also: nearly all actives have a fitted effect of over 80% in size. For activity change, negative = inhibition in this document: 0% is about no effect. Potency is read from the fitted curve at half-maximal effect.",
  "data": [
    {"molecular_target": "N-terminal Xaa-Pro-Lys N-methyltransferase 1 (Homo sapiens) (UniProt Q9BV86)", "sequence (Q9BV86 whole entry, looked up)": "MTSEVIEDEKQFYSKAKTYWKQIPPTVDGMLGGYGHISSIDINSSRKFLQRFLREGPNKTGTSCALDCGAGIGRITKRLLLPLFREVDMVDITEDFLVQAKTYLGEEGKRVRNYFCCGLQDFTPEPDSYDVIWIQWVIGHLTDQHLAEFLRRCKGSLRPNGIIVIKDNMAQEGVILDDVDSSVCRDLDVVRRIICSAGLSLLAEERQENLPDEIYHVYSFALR", "experiment": "qHTS Assay for Inhibitors of N-terminal methyltransferase 1 (NTMT1): ThioGlo3 Assay Confirmatory Screen, Round 1.", "conditions": "NTMT1 SAHH-coupled ThioGlo3 fluorescence, 30 min; series mostly up to 56.8 µM; activity change, negative = inhibition: at the top concentration", "how_it_was_run": "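Human NTMT1 at 125 nM was preincubated 1 min at room temperature with compounds at various concentrations or 1 uM RCC1-6 control. Substrate mix (100 uM SAM, 10 uM SAHH, 15 uM ThioGlo3) was added, and fluorescence (Ex 340/Em 450 nm) was read at start and after 30 min, normalized to background.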", "values": [
      {"molecule": "COc1cc2nc(N3CCN(C)CC3)nc(NCCC3CC3)c2cc1OC", "Potency": "24.1 µM (active)"},
      {"molecule": "CNc1nc(N2CCCN(C)CC2)nc2cc(OC)c(OC)cc12", "Potency": "27.1 µM (active)"},
      {"molecule": "Nc1ncnc2c1ncn2[C@@H]1O[C@H](COP(=O)(O)O)[C@@H](O)[C@@H]1O", "activity change, negative = inhibition": "13.1% [at 27.4 µM]"},
      {"molecule": "COc1cc2nc(N3CCCN(C)CC3)nc(NC3CCN(Cc4ccccc4)CC3)c2cc1OC", "Potency": "27.1 µM (active)"},
      {"molecule": "COc1cc2nc(N3CCCCC3)nc(NC(C)C)c2cc1OC", "Potency": "24.1 µM (active)"},
      {"molecule": "Nc1ncnc2c1ncn2C1O[C@H](COP(=O)(O)O)[C@@H](O)[C@H]1O", "note": "(stereo partly specified)", "activity change, negative = inhibition": "-14.8%"},
      {"molecule": "Nc1nc(Cl)nc2c1ncn2[C@H]1C[C@H](O)[C@@H](CO)O1", "Potency": "inactive"},
      {"molecule": "COc1cc2c(NC3CCN(CC4CCCCC4)CC3)nc(N3CCCCC3)nc2cc1OCCCN1CCCCC1", "Potency": "17.1 µM (active)"},
      {"molecule": "COc1cc2c(NC3CCN(C4CCCCC4)CC3)nc(N3CCCCC3)nc2cc1OCCCN1CCCCC1", "Potency": "24.1 µM (active)"},
      {"molecule": "COC1C(O)C(CO)OC1n1cnc2c(NC3CCCCC3)ncnc21", "note": "(stereo unspecified)", "activity change, negative = inhibition": "14.5%"},
      {"molecule": "OC[C@H]1O[C@@H](n2cnc3c(NCc4ccccc4)ncnc32)[C@H](O)[C@@H]1O", "activity change, negative = inhibition": "-5.53%"},
      {"molecule": "Nc1nc(=S)c2ncn([C@H]3O[C@@H](CO)[C@@H](O)[C@@H]3O)c2[nH]1", "Potency": "13 µM (active)"},
      {"molecule": "COc1cc2c(NC3CCN(C)CC3)nc(N3CCCN(C)CC3)nc2cc1OCCOCCN(C)C", "Potency": "24.1 µM (active)"},
      {"molecule": "NC[C@H]1O[C@@H](n2cnc3c(N)ncnc32)[C@H](O)[C@@H]1O", "activity change, negative = inhibition": "0.444%"},
      {"molecule": "COc1cc2c(NC3CCN(C(C)C)CC3)nc(N3CCCCC3)nc2cc1OCCCN1CCCC1", "Potency": "30.4 µM (active)"},
      {"molecule": "COc1cc2nc(N3CCN(C)CC3)nc(NCCN(C)C)c2cc1OC", "Potency": "24.1 µM (active)"},
      {"molecule": "COc1cc2c(NC3CCN(C)CC3)nc(N3CCCN(C)CC3)nc2cc1OCCN(C)CCN(C)C", "Potency": "27.1 µM (active)"},
      {"molecule": "OC[C@H]1O[C@H](n2cnc3c(NC4CCCC4)nc(Cl)nc32)[C@@H](O)[C@@H]1O", "activity change, negative = inhibition": "-26.2%"},
      {"molecule": "COc1cc2nc(N3CCCCC3)nc(NC3CCN(Cc4ccccc4)CC3)c2cc1OC", "Potency": "21.5 µM (active)"},
      {"molecule": "OC[C@@H]1O[C@H](n2cnc3c(SCc4ccccc4)ncnc32)[C@H](O)[C@H]1O", "activity change, negative = inhibition": "-1.57%"},
      {"molecule": "CCN(c1cc(-c2ccc(CN3CCOCC3)cc2)cc(C(=O)NCc2c(C)cc(C)[nH]c2=O)c1C)C1CCOCC1", "activity change, negative = inhibition": "-13.6%"},
      {"molecule": "Nc1ncnc2c1ncn2[C@H]1O[C@@H](CSCC[C@@H](N)C(=O)O)[C@H](O)[C@@H]1O", "activity change, negative = inhibition": "1900%"},
      {"molecule": "COc1cc2nc(N3CCCN(C)CC3)nc(NC3CCN(C)C3)c2cc1OC", "note": "(stereo unspecified)", "Potency": "24.1 µM (active)"},
      {"molecule": "Nc1ncnc2c1nc(Br)n2C1CC(O)C(CO)O1", "note": "(stereo unspecified)", "activity change, negative = inhibition": "6.52%"},
      {"molecule": "COc1cc2c(NC3CCN(C(C)C)CC3)nc(N3CCCN(c4ccccc4)CC3)nc2cc1OCCCN1CCCC1", "Potency": "17.1 µM (active)"},
      {"molecule": "COc1cc2c(NC3CCN(C(C)C)CC3)nc(N3CCCN(C)CC3)nc2cc1OCCOCCN(C)C", "Potency": "24.1 µM (active)"},
      {"molecule": "COc1cc2nc(N3CCOCC3)nc(NC3CCN(Cc4ccccc4)CC3)c2cc1OC", "Potency": "27.1 µM (active)"},
      {"molecule": "CCN1CCN(c2nc(NC3CC3)c3cc(OC)c(OC)cc3n2)CC1", "Potency": "24.1 µM (active)"},
      {"molecule": "CNC(=O)[C@H]1O[C@H](n2cnc3c(NCc4cccc(I)c4)nc(Cl)nc32)[C@@H](O)[C@@H]1O", "activity change, negative = inhibition": "12.8%"},
      {"molecule": "COc1cc2c(NC3CCN(C)CC3)cc(N3CCCCN(C)CC3)cc2cc1OCCOCCN(C)C", "Potency": "27.1 µM (active)"},
      {"molecule": "COc1cc2nc(N3CCCN(C)CC3)nc(NC(C)C)c2cc1OC", "Potency": "24.1 µM (active)"},
      {"molecule": "CNc1nc2c(N)ncnc2n1[C@@H]1O[C@@H]2COP(=O)(O)O[C@H]2[C@H]1O", "activity change, negative = inhibition": "-22.3%"},
      {"molecule": "COc1cc2c(NC3CCN(C(C)C)CC3)nc(N3CCCN(C)CC3)nc2cc1OCCCN(C)C", "Potency": "24.1 µM (active)"},
      {"molecule": "COc1cc2c(NC3CCN(C)CC3)nc(N3CCCCC3)nc2cc1OCCOCCN(C)C", "Potency": "24.1 µM (active)"},
      {"molecule": "CNc1ncnc2c1ncn2[C@@H]1O[C@H](COP(=O)(O)O)[C@@H](O)[C@H]1O", "activity change, negative = inhibition": "-11.9%"},
      {"molecule": "COc1cc2c(NC3CCN(C(C)C)CC3)nc(N3CCCCCC3)nc2cc1OCCCN1CCCCC1", "Potency": "24.1 µM (active)"}
    ]}
  ]
}
